The text below walks through data of publication PMC11006913.

Common to all, as to test: PBM; 200 nM protein, PBS
Settings in all cases: dsDNA, one strand shown

In assay [1] the target is HOXB6 (Homo sapiens, UniProt P17509 132-218, K202E).
Assay [2] deals with HOXB6 (Homo sapiens, UniProt P17509 132-218).
In the next assay the target is T1, SIX6 (Homo sapiens, UniProt O95475 114-200, T165G).
T1 sequence: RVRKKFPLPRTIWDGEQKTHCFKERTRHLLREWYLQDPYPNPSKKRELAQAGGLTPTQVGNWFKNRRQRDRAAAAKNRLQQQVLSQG

For a further assay, the target named is ALX4 (Homo sapiens, UniProt Q9H161 200-286, Q225E).
In a further assay the target is HOXC9 (Homo sapiens, UniProt P31274 178-260, R222W).
Chain of HOXC9 (P31274 178-260 R222W): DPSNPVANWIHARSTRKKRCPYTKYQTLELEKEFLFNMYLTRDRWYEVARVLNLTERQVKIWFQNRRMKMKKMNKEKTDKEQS

Chain of ALX4 (Q9H161 200-286 Q225E): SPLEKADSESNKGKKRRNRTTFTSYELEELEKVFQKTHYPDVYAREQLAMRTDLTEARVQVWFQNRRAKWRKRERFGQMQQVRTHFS
Chain of HOXB6 (Homo sapiens, UniProt P17509 132-218) (P17509 132-218): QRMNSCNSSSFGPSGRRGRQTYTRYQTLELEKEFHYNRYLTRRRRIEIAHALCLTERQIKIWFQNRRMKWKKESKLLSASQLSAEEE
Chain of HOXB6 (Homo sapiens, UniProt P17509 132-218, K202E) (P17509 132-218 K202E): as the sequence (P17509 132-218) above, with K71E counted along it

As for CCACGGAC, the binding signal is 9.01 upbm affinity estimate (log intensity, higher = more binding, comparable within an allelic series) with HOXB6 [1] and 9.02 upbm affinity estimate (log intensity, higher = more binding, comparable within an allelic series) with HOXB6 [2].

CAAAATGG: the binding signal in the assay with HOXB6 [1] was 9.63 upbm affinity estimate (log intensity, higher = more binding, comparable within an allelic series); with HOXB6 [2] it was 10.4 upbm affinity estimate (log intensity, higher = more binding, comparable within an allelic series).

For the sequence GCGCTCCC, the binding signal with HOXB6 [1] was 9.05 upbm affinity estimate (log intensity, higher = more binding, comparable within an allelic series); in the assay with HOXB6 [2], 8.94 upbm affinity estimate (log intensity, higher = more binding, comparable within an allelic series).

For the sequence AAGGGAGC, the binding signal with HOXB6 [1] is 9.01 upbm affinity estimate (log intensity, higher = more binding, comparable within an allelic series); in the assay with HOXB6 [2] it was 8.99 upbm affinity estimate (log intensity, higher = more binding, comparable within an allelic series).

Take CCCCGGTC: the binding signal was 8.98 upbm affinity estimate (log intensity, higher = more binding, comparable within an allelic series) with HOXB6 [1] and 9.03 upbm affinity estimate (log intensity, higher = more binding, comparable within an allelic series) with HOXB6 [2].

On to CGGCGCGC, for which the binding signal is 9.13 upbm affinity estimate (log intensity, higher = more binding, comparable within an allelic series) in the assay with HOXB6 [1] and 9.19 upbm affinity estimate (log intensity, higher = more binding, comparable within an allelic series) with HOXB6 [2].

As for GGGCCCCA, the binding signal with HOXB6 [1] is 8.9 upbm affinity estimate (log intensity, higher = more binding, comparable within an allelic series); with HOXB6 [2] it was 8.9 upbm affinity estimate (log intensity, higher = more binding, comparable within an allelic series).

For CTGGTCCC, the binding signal with HOXB6 [1] is 9.06 upbm affinity estimate (log intensity, higher = more binding, comparable within an allelic series); with HOXB6 [2], 9.01 upbm affinity estimate (log intensity, higher = more binding, comparable within an allelic series).

For CCAATTTC, the binding signal with HOXB6 [1] was 9.48 upbm affinity estimate (log intensity, higher = more binding, comparable within an allelic series); with HOXB6 [2] it was 10.1 upbm affinity estimate (log intensity, higher = more binding, comparable within an allelic series).

Regarding CAACATAA, the binding signal is 9.7 upbm affinity estimate (log intensity, higher = more binding, comparable within an allelic series) with HOXB6 [1] and 10.4 upbm affinity estimate (log intensity, higher = more binding, comparable within an allelic series) in the assay with HOXB6 [2].

In the case of CGTTGCCC, the binding signal with HOXB6 [1] was 9.13 upbm affinity estimate (log intensity, higher = more binding, comparable within an allelic series); in the assay with HOXB6 [2] it was 9.12 upbm affinity estimate (log intensity, higher = more binding, comparable within an allelic series).

GACACCCA: the binding signal in the assay with SIX6 was 10.5 upbm affinity estimate (log intensity, higher = more binding, comparable within an allelic series).

For ACTATTCA, the binding signal was 9.59 upbm affinity estimate (log intensity, higher = more binding, comparable within an allelic series) with HOXB6 [1] and 10.2 upbm affinity estimate (log intensity, higher = more binding, comparable within an allelic series) with HOXB6 [2].

AGGCGGAC: the binding signal is 9.08 upbm affinity estimate (log intensity, higher = more binding, comparable within an allelic series) in the assay with HOXB6 [1] and 9.04 upbm affinity estimate (log intensity, higher = more binding, comparable within an allelic series) in the assay with HOXB6 [2].

With GAGGGGCA, the binding signal in the assay with HOXB6 [1] is 9.15 upbm affinity estimate (log intensity, higher = more binding, comparable within an allelic series); with HOXB6 [2] it was 9.24 upbm affinity estimate (log intensity, higher = more binding, comparable within an allelic series).

On to ATCACATG, for which the binding signal was 9.52 upbm affinity estimate (log intensity, higher = more binding, comparable within an allelic series) in the assay with HOXB6 [1] and 9.98 upbm affinity estimate (log intensity, higher = more binding, comparable within an allelic series) with HOXB6 [2].

In the case of CCCTCCGA, the binding signal in the assay with HOXB6 [1] is 9.02 upbm affinity estimate (log intensity, higher = more binding, comparable within an allelic series); with HOXB6 [2], 8.91 upbm affinity estimate (log intensity, higher = more binding, comparable within an allelic series).

As to CTGCCTGC, the binding signal with HOXB6 [1] is 9.03 upbm affinity estimate (log intensity, higher = more binding, comparable within an allelic series); in the assay with HOXB6 [2], 8.97 upbm affinity estimate (log intensity, higher = more binding, comparable within an allelic series).

GCCCCGCA: the binding signal with HOXB6 [1] is 9.01 upbm affinity estimate (log intensity, higher = more binding, comparable within an allelic series); with HOXB6 [2], 9.08 upbm affinity estimate (log intensity, higher = more binding, comparable within an allelic series).

Take CCTCGGAC: the binding signal in the assay with HOXB6 [1] is 9.1 upbm affinity estimate (log intensity, higher = more binding, comparable within an allelic series); with HOXB6 [2], 8.96 upbm affinity estimate (log intensity, higher = more binding, comparable within an allelic series).

As for GCTTGCCC, the binding signal is 9.05 upbm affinity estimate (log intensity, higher = more binding, comparable within an allelic series) with HOXB6 [1] and 9.1 upbm affinity estimate (log intensity, higher = more binding, comparable within an allelic series) in the assay with HOXB6 [2].

With CATGACAC, the binding signal with SIX6 was 10.7 upbm affinity estimate (log intensity, higher = more binding, comparable within an allelic series).

As to AAATGGTC, the binding signal with HOXB6 [1] was 9.65 upbm affinity estimate (log intensity, higher = more binding, comparable within an allelic series); with HOXB6 [2], 10.6 upbm affinity estimate (log intensity, higher = more binding, comparable within an allelic series).

For the sequence GGCGTGGA, the binding signal with HOXB6 [1] is 9.09 upbm affinity estimate (log intensity, higher = more binding, comparable within an allelic series); with HOXB6 [2], 9.03 upbm affinity estimate (log intensity, higher = more binding, comparable within an allelic series).

Regarding AATAAATA, the binding signal with ALX4 was 11 upbm affinity estimate (log intensity, higher = more binding, comparable within an allelic series); in the assay with HOXC9 it was 11 upbm affinity estimate (log intensity, higher = more binding, comparable within an allelic series).

Regarding CCGACTCC, the binding signal is 9.11 upbm affinity estimate (log intensity, higher = more binding, comparable within an allelic series) with HOXB6 [1] and 9.01 upbm affinity estimate (log intensity, higher = more binding, comparable within an allelic series) with HOXB6 [2].

For AATAAATC, the binding signal with ALX4 was 10.8 upbm affinity estimate (log intensity, higher = more binding, comparable within an allelic series).

As to TGACTTAA, the binding signal with HOXB6 [1] was 9.69 upbm affinity estimate (log intensity, higher = more binding, comparable within an allelic series); with HOXB6 [2] it was 10.5 upbm affinity estimate (log intensity, higher = more binding, comparable within an allelic series).

Take CGCAGGAG: the binding signal in the assay with HOXB6 [1] is 9.14 upbm affinity estimate (log intensity, higher = more binding, comparable within an allelic series); in the assay with HOXB6 [2], 8.95 upbm affinity estimate (log intensity, higher = more binding, comparable within an allelic series).

Turning to GCTGGCTA, the binding signal was 9.09 upbm affinity estimate (log intensity, higher = more binding, comparable within an allelic series) with HOXB6 [1] and 9 upbm affinity estimate (log intensity, higher = more binding, comparable within an allelic series) with HOXB6 [2].

With CCGGGGCA, the binding signal with HOXB6 [1] was 8.98 upbm affinity estimate (log intensity, higher = more binding, comparable within an allelic series); with HOXB6 [2], 8.98 upbm affinity estimate (log intensity, higher = more binding, comparable within an allelic series).

In the case of AATAAAAG, the binding signal with ALX4 was 10.4 upbm affinity estimate (log intensity, higher = more binding, comparable within an allelic series); with HOXC9, 11 upbm affinity estimate (log intensity, higher = more binding, comparable within an allelic series).

Regarding AAATCGAC, the binding signal with HOXB6 [1] is 9.47 upbm affinity estimate (log intensity, higher = more binding, comparable within an allelic series); with HOXB6 [2], 10.1 upbm affinity estimate (log intensity, higher = more binding, comparable within an allelic series).

With TCATATCA, the binding signal with SIX6 was 11.2 upbm affinity estimate (log intensity, higher = more binding, comparable within an allelic series).

As for CGCGTGCC, the binding signal in the assay with HOXB6 [1] is 9.06 upbm affinity estimate (log intensity, higher = more binding, comparable within an allelic series); with HOXB6 [2], 9.06 upbm affinity estimate (log intensity, higher = more binding, comparable within an allelic series).

CCCGGTAG: the binding signal is 9.07 upbm affinity estimate (log intensity, higher = more binding, comparable within an allelic series) in the assay with HOXB6 [1] and 9.12 upbm affinity estimate (log intensity, higher = more binding, comparable within an allelic series) in the assay with HOXB6 [2].

CATTAGGC: the binding signal in the assay with HOXB6 [1] was 9.37 upbm affinity estimate (log intensity, higher = more binding, comparable within an allelic series); with HOXB6 [2] it was 10.4 upbm affinity estimate (log intensity, higher = more binding, comparable within an allelic series).

As for CCAGCGGA, the binding signal with HOXB6 [1] is 9.05 upbm affinity estimate (log intensity, higher = more binding, comparable within an allelic series); with HOXB6 [2] it was 8.93 upbm affinity estimate (log intensity, higher = more binding, comparable within an allelic series).

As for AGCCTAGG, the binding signal is 9.04 upbm affinity estimate (log intensity, higher = more binding, comparable within an allelic series) in the assay with HOXB6 [1] and 9.03 upbm affinity estimate (log intensity, higher = more binding, comparable within an allelic series) with HOXB6 [2].

Regarding CGGTGTGC, the binding signal in the assay with HOXB6 [1] was 9.02 upbm affinity estimate (log intensity, higher = more binding, comparable within an allelic series); with HOXB6 [2] it was 8.92 upbm affinity estimate (log intensity, higher = more binding, comparable within an allelic series).

On to AATTTCGG, for which the binding signal was 9.51 upbm affinity estimate (log intensity, higher = more binding, comparable within an allelic series) with HOXB6 [1] and 10.2 upbm affinity estimate (log intensity, higher = more binding, comparable within an allelic series) with HOXB6 [2].

As to TCCTAGGA, the binding signal with HOXB6 [1] was 9.13 upbm affinity estimate (log intensity, higher = more binding, comparable within an allelic series); in the assay with HOXB6 [2], 9.16 upbm affinity estimate (log intensity, higher = more binding, comparable within an allelic series).

Turning to GGCTCGAC, the binding signal with HOXB6 [1] is 9.13 upbm affinity estimate (log intensity, higher = more binding, comparable within an allelic series); in the assay with HOXB6 [2], 8.81 upbm affinity estimate (log intensity, higher = more binding, comparable within an allelic series).

Consider AATACCAA, for which the binding signal in the assay with HOXB6 [1] was 9.59 upbm affinity estimate (log intensity, higher = more binding, comparable within an allelic series); in the assay with HOXB6 [2] it was 10.2 upbm affinity estimate (log intensity, higher = more binding, comparable within an allelic series).

For AAGCAGGC, the binding signal with HOXB6 [1] is 9.08 upbm affinity estimate (log intensity, higher = more binding, comparable within an allelic series); in the assay with HOXB6 [2], 9.05 upbm affinity estimate (log intensity, higher = more binding, comparable within an allelic series).

As to CTCCTCGC, the binding signal in the assay with HOXB6 [1] is 9.02 upbm affinity estimate (log intensity, higher = more binding, comparable within an allelic series); in the assay with HOXB6 [2], 9.05 upbm affinity estimate (log intensity, higher = more binding, comparable within an allelic series).

Take CCGGAGCG: the binding signal is 9.07 upbm affinity estimate (log intensity, higher = more binding, comparable within an allelic series) with HOXB6 [1] and 9.17 upbm affinity estimate (log intensity, higher = more binding, comparable within an allelic series) with HOXB6 [2].

As to ACGCCGCG, the binding signal with HOXB6 [1] was 9.12 upbm affinity estimate (log intensity, higher = more binding, comparable within an allelic series); with HOXB6 [2], 9.15 upbm affinity estimate (log intensity, higher = more binding, comparable within an allelic series).
